PubChem BioAssay (NCI)
About 79,000 compounds went through this panel and 15% of them were active in at least one assay; those are over-represented in the sample as a whole. Values without a mark were called inactive. Calls of active or inactive are those of the source. Cut-off read from the data, not from the text of the source: active = growth inhibition above about 70%; inactive = the rest.

assay: NCI Yeast Anticancer Drug Screen. Data for the mlh1 rad18 strain (AID 175); conditions: S. cerevisiae mlh1 rad18 strain growth inhibition; at 5.0 µM (retest, dose inferred, filed as 0.5); active compounds read high
In short: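 Test agents were incubated with a yeast strain of defined genotype (DNA damage repair defect). Inhibition of growth was derived by comparison with vehicle-exposed cultures.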

**Q.** With `Cc1ccccc1Sc1ccccc1[N+](=O)[O-]` as the molecule, how does the growth inhibition read?
**A.** Its growth inhibition is 2%.

**Q.** Which growth inhibition does the source give for `Nc1nc(-c2ccc3c(c2)Sc2ccccc2O3)cs1` here?
**A.** Its growth inhibition is 57%.

**Q.** Which growth inhibition does the source give for `CC(C)(C)C1CCC2c3c([nH]c4ccccc34)C3C(=O)N(c4ccc(C(=O)O)cc4)C(=O)C3C2C1` (stereo not given) here?
**A.** Its growth inhibition is 97% (active).

**Q.** With `CCC[CH2][Sn]([CH2]CCC)([O]N(C)C(=O)c1ccc(Br)cc1)[O]N(C)C(=O)c1ccc(Br)cc1` as the molecule, how does the growth inhibition read?
**A.** Its growth inhibition is 90% (active).

**Q.** For `COC(=O)c1ccc([N+](=O)[O-])o1`, which growth inhibition is on record?
**A.** Its growth inhibition is 13%.

**Q.** For `O=C(OC1=C(Br)C(=O)c2ccccc2C1=O)c1ccccc1`, which growth inhibition is on record?
**A.** Its growth inhibition is 38%.

**Q.** With `O=C(O)C/C(=C\c1ccco1)C(=O)O` as the molecule, how does the growth inhibition read?
**A.** Its growth inhibition is -4%.

**Q.** With `N#C/C(=C/c1ccc([N+](=O)[O-])o1)c1ccccc1` as the molecule, how does the growth inhibition read?
**A.** Its growth inhibition is -21%.

**Q.** For `CCN(CC)CCOc1ccc(C=C2c3ccccc3-c3ccccc32)cc1`, which growth inhibition is on record?
**A.** Its growth inhibition is 98% (active).

**Q.** With `Nc1ncnc(N2CCOCC2)c1N` as the molecule, how does the growth inhibition read?
**A.** Its growth inhibition is -4%.

**Q.** Which growth inhibition does the source give for `Cc1cc(Cl)ccc1N1C(=O)C(=O)C(c2nc3ccccc3o2)C(=O)C1=O` here?
**A.** Its growth inhibition is 25%.

**Q.** Which growth inhibition does the source give for `Cc1nc2c(Cl)nc(Cl)nc2s1` here?
**A.** Its growth inhibition is 23%.

**Q.** Which growth inhibition does the source give for `CC1=NOC(=O)/C1=C/c1ccc(Cl)c(Cl)c1` here?
**A.** The growth inhibition was -10%.

**Q.** With `CN(CCC(=O)/C(=C\c1ccc(Cl)cc1)c1ccccc1)Cc1ccccc1` as the molecule, how does the growth inhibition read?
**A.** The growth inhibition was 99% (active).

**Q.** For `C(=N\N=C\c1ccc2c(c1)OCO2)/c1ccc2c(c1)OCO2`, which growth inhibition is on record?
**A.** The growth inhibition was 10%.

**Q.** Which growth inhibition does the source give for `Clc1ccc(CSc2ncnc3c2ncn3C2CCCCO2)cc1` (stereo not given) here?
**A.** The growth inhibition was 3%.

**Q.** With `CC(=O)OC/C=C/CCCOC(C)=O` as the molecule, how does the growth inhibition read?
**A.** Its growth inhibition is 5%.

**Q.** Which growth inhibition does the source give for `CCCCCCCCCCOC(=O)c1cccnc1` here?
**A.** The growth inhibition was 9%.

**Q.** For `Cc1ccc2c(c1)C1(SCC(=O)N1c1ccc(Cl)cc1)C(=O)N2` (stereo not given), which growth inhibition is on record?
**A.** Its growth inhibition is -5%.

**Q.** For `Oc1ccc(C2CCc3ccccc32)cc1` (stereo not given), which growth inhibition is on record?
**A.** The growth inhibition was -7%.

**Q.** With `[O-][N+]1=C2CCC/C(=N/O)C2(O)C2CCCCC21N1CCOCC1` (stereo not given) as the molecule, how does the growth inhibition read?
**A.** The growth inhibition was 28%.

**Q.** With `CCCCN(c1ccccc1)c1ncnc2c1ncn2C` as the molecule, how does the growth inhibition read?
**A.** Its growth inhibition is 5%.

**Q.** For `Cc1cc(C)nc(/C=C/c2ccccc2)c1`, which growth inhibition is on record?
**A.** The growth inhibition was 10%.

**Q.** Which growth inhibition does the source give for `CCCCN(C)N=Nc1c(C(N)=O)n[nH]c1C(C)C` here?
**A.** Its growth inhibition is 29%.

**Q.** Which growth inhibition does the source give for `O=C1C(Cl)=C(Cl)C(=O)C2=C1CC(Cl)C(Cl)C2` (stereo not given) here?
**A.** Its growth inhibition is 95% (active).

**Q.** With `O=C1Oc2ccccc2C(=O)/C1=C/N1C(=O)/C(=C/c2ccc3c(c2)OCO3)SC1=S` as the molecule, how does the growth inhibition read?
**A.** The growth inhibition was -4%.

**Q.** With `O=C(/C=C/c1ccc(O)cc1)c1cc(Cl)ccc1O` as the molecule, how does the growth inhibition read?
**A.** The growth inhibition was 7%.

**Q.** Which growth inhibition does the source give for `CCCC(C(=O)OCCNC1CCCCC1)c1ccccc1` (stereo not given) here?
**A.** The growth inhibition was 2%.

**Q.** Which growth inhibition does the source give for `c1ccc2cc3c(cc2c1)Nc1c2ccccc2nc2cccc-3c12` here?
**A.** Its growth inhibition is 29%.

**Q.** Which growth inhibition does the source give for `CCCC1CCCC1(CC(=O)c1ccccc1)C(=O)O` (stereo not given) here?
**A.** The growth inhibition was 47%.

**Q.** With `COc1ccc(CCN2C(=O)C(=O)N(C3CCCCC3)C2=O)cc1OC` as the molecule, how does the growth inhibition read?
**A.** Its growth inhibition is -6%.

**Q.** Which growth inhibition does the source give for `COC(C(=O)O)c1ccccc1` (stereo not given) here?
**A.** The growth inhibition was -3%.

**Q.** For `CCCCCCCCC(=O)NCCCNCCCNC(=O)CCCCCCCC`, which growth inhibition is on record?
**A.** Its growth inhibition is -11%.

**Q.** For `C[Si](C)(CCC(=O)O)O[Si](C)(C)CCC(=O)O`, which growth inhibition is on record?
**A.** The growth inhibition was -1%.

**Q.** With `Cc1c2cc[n+](C)cc2c(C)c2c1[nH]c1ccc(Cl)cc12` as the molecule, how does the growth inhibition read?
**A.** Its growth inhibition is 51%.

**Q.** With `O=[N+]([O-])c1ccc(C2=Nn3c(nnc3-c3ccc(Cl)cc3)SC2)o1` as the molecule, how does the growth inhibition read?
**A.** The growth inhibition was 30%.

**Q.** Which growth inhibition does the source give for `CCCCCCCCCCN(CCCCCCCCCC)CC(O)c1cc(-c2ccccc2)nc2ccccc12` (stereo not given) here?
**A.** The growth inhibition was 4%.

**Q.** For `O=C(c1ccccc1)C(c1ccccc1)C1(O)C(=O)Nc2c(Cl)cc(Cl)cc21` (stereo not given), which growth inhibition is on record?
**A.** Its growth inhibition is 0%.

**Q.** With `COC(=S)S` as the molecule, how does the growth inhibition read?
**A.** The growth inhibition was 1%.

**Q.** For `CC/C(=C(\CC)c1ccc(O)c(CN(CC)CC)c1)c1ccc(OC)cc1`, which growth inhibition is on record?
**A.** Its growth inhibition is 5%.
